Screening data (PubChem)
These entries were drawn from the full list.
aSyn 5UTR act: Activators working through SNCA 5'UTR binding (MLPCN). hit rate 7.1% among 300,000. alpha-synuclein 5'UTR reporter, activators screen. activity score, % (tested at 7.5 µM), hits read low; in the data active = activity score below about -60%
* = called active by the depositor.

How did Cc1cc(NC(=O)COc2cccc(C)c2C)no1 do in these assays?
aSyn 5UTR act: -66*

Results for CCOc1ccc(NC(=O)C(c2ccccn2)N(C(=O)CCl)c2ccc(F)cc2)cc1 (stereo not given) ?
aSyn 5UTR act: -71*

Results for Cn1nc(-c2ccc(Cl)cc2)c2cc(C(=O)NCCCN3CCOCC3)sc21 ?
aSyn 5UTR act: -134*

What do the screens show for `Cc1nc2c(sc3nc4c(cc32)COC(C)(C)C4)c(=O)n1Cc1ccccc1`?
aSyn 5UTR act: -109*

How did C/C(=N\Nc1cccc2cccnc12)c1ccc(N)cc1 do in these assays?
aSyn 5UTR act: -93*

Results for Cc1ccc(Nc2nc(COC(=O)C3CC3)cs2)cc1 ?
aSyn 5UTR act: -105*

How did Clc1ccc(SCc2cn3cccnc3n2)cc1 do in these assays?
aSyn 5UTR act: -64*

Results for CC1=NN(C(N)=S)C(=O)C1N=Nc1cccc(Cl)c1 (stereo not given) ?
aSyn 5UTR act: -86*

How did O=[N+]([O-])c1ccccc1N/N=C/c1ccc2c(c1)OCO2 do in these assays?
aSyn 5UTR act: -95*

Results for CCN(CC)c1ccc(/C=C2/SC(=O)N(C(C)C)C2=O)o1 ?
aSyn 5UTR act: -175*

What do the screens show for `O=C(Nc1nc(-c2ccc(Cl)s2)cs1)c1cccs1`?
aSyn 5UTR act: -276*

How did CNC(=O)c1cc2c(s1)-c1ccccc1CC2 do in these assays?
aSyn 5UTR act: -133*

What do the screens show for `CCCSc1nnc(-c2c[nH]c3ccccc23)n1C`?
aSyn 5UTR act: -78*

What do the screens show for `COCC(=O)Nc1nnc(-c2cccs2)s1`?
aSyn 5UTR act: -70*

How did COc1ccc(C(=O)O/N=C(\N)c2ccccn2)cc1 do in these assays?
aSyn 5UTR act: 61

What do the screens show for `Cc1cc(C(=O)CN2CCCC(C)C2)c(C)n1-c1ccc(F)cc1` (stereo not given)?
aSyn 5UTR act: -126*

How did Cc1nonc1NC(=O)CSc1nc2c(C)cccc2cc1C#N do in these assays?
aSyn 5UTR act: -98*

How did COc1ccc(N(CC(=O)Nc2ccc3c(c2)OCCO3)S(C)(=O)=O)c(OC)c1 do in these assays?
aSyn 5UTR act: -71*

How did CC(C)OCCOc1ccc2oc(-c3ccco3)cc(=O)c2c1 do in these assays?
aSyn 5UTR act: -115*

What do the screens show for `COc1cccc(/C=N/NC(=O)c2ccoc2C)c1O`?
aSyn 5UTR act: -71*

How did O=C(Nc1ccc(F)cc1)c1ccc2c(=O)n3c(nc2c1)CCCCC3 do in these assays?
aSyn 5UTR act: -104*

What do the screens show for `COc1ccccc1NS(=O)(=O)c1cccc(C(=O)NC2CCN(Cc3ccccc3)CC2)c1`?
aSyn 5UTR act: 83

Results for CC1CCN(C(=O)c2cc3ccccc3o2)CC1 ?
aSyn 5UTR act: -131*

What do the screens show for `CCc1ccc(NC(=O)[C@H](C)NC(=O)C2CCN(C(=O)[C@@H](N)C(C)C)CC2)cc1`?
aSyn 5UTR act: -110*

Results for O=C(NC(=S)Nc1ccccc1[N+](=O)[O-])c1ccccc1Cl ?
aSyn 5UTR act: -94*

How did Oc1ccccc1-c1nnc(-c2ccc(C(F)(F)F)cc2)o1 do in these assays?
aSyn 5UTR act: -126*

Results for O=C(NCc1ccco1)c1ccc2c(c1)C(=O)c1ccccc1-2 ?
aSyn 5UTR act: -77*

Results for O=C(Nc1ccc2c(c1)OCCO2)c1cccc(Cl)c1 ?
aSyn 5UTR act: -225*

How did COC(=O)c1cnn(-c2nc(-c3ccccc3)cs2)c1N do in these assays?
aSyn 5UTR act: -171*

Results for CC(C)NC(=O)c1ccc(COc2ccc(C(C)(C)C)cc2)o1 ?
aSyn 5UTR act: -136*

How did COc1ccc(-c2nnc(NC(=O)C3CCCO3)s2)cc1 (stereo not given) do in these assays?
aSyn 5UTR act: -112*

What do the screens show for `c1ccc(N2CCN(c3nc4cc5c(cc4s3)OCO5)CC2)cc1`?
aSyn 5UTR act: -142*

Results for COc1ccccc1OCc1ccc(C(=O)Nc2ccccc2F)cc1 ?
aSyn 5UTR act: -75*

What do the screens show for `Cc1ccc(-c2nc(C#N)c(NCc3ccco3)o2)cc1`?
aSyn 5UTR act: -145*

How did Cc1csc(NC(=O)Cc2ccccc2Cl)n1 do in these assays?
aSyn 5UTR act: -99*

Results for Cc1cc(=O)oc2cc(NC(=O)c3c(Cl)cnn3C)ccc12 ?
aSyn 5UTR act: -76*

How did O=C(Nc1ccc2c(c1)CCC2)c1cnc(Cl)c(Cl)c1 do in these assays?
aSyn 5UTR act: -190*

What do the screens show for `O=C(O)c1cc(-c2c[nH]c3ccccc23)nc2cc3ccccc3cc12`?
aSyn 5UTR act: -66*

How did O=C(Nc1ccc2c(c1)OCO2)c1cnn2cccnc12 do in these assays?
aSyn 5UTR act: -141*

What do the screens show for `COc1cc(SC)ccc1C(=O)Nc1ncc(Cl)cc1Cl`?
aSyn 5UTR act: -91*

What do the screens show for `CC(=O)COc1ccc2c(c1C)O/C(=C\c1ccco1)C2=O`?
aSyn 5UTR act: -213*

How did Oc1ccccc1-c1nnc(COc2ccc(Cl)cc2Cl)o1 do in these assays?
aSyn 5UTR act: -170*

How did COc1cccc2cc(CC(=O)c3cc(C)ccc3C)c(=O)oc12 do in these assays?
aSyn 5UTR act: -116*

Results for Clc1nnc(NN=C2CCCC2)c2ccccc12 ?
aSyn 5UTR act: -194*

How did N#Cc1cc2cc3c(cc2nc1SCC(=O)N1CCOCC1)OCCO3 do in these assays?
aSyn 5UTR act: 110

How did C/C(=N/NC(=O)c1ccc(C)s1)c1cccc(NC(=O)COc2ccc(Cl)cc2C)c1 do in these assays?
aSyn 5UTR act: -73*

How did O=[N+]([O-])c1ccc(C23CC4CC(CC(O)(C4)C2)C3)cc1 do in these assays?
aSyn 5UTR act: -87*

How did C/C(=N\NC(=O)COc1ccccc1)c1cccs1 do in these assays?
aSyn 5UTR act: -85*

How did O=C(CCS(=O)(=O)c1ccccc1)N(CCCN1CCOCC1)c1nc2ccc(F)cc2s1 do in these assays?
aSyn 5UTR act: -132*

What do the screens show for `N#Cc1ccccc1NC(=O)COC(=O)c1ccc2c(c1)OCCO2`?
aSyn 5UTR act: -130*

Results for Nc1ccccc1C(=O)N/N=C1\C2CN3CCN(C2)CC1(c1ccccc1)C3 ?
aSyn 5UTR act: -92*

How did c1ccc(Oc2ccc3ccccc3n2)cc1 do in these assays?
aSyn 5UTR act: -129*

Results for O=C(Nc1nc2ccccc2s1)Nc1ccc(F)cc1F ?
aSyn 5UTR act: -119*

What do the screens show for `CSc1ccccc1NC(=O)C(=O)c1c[nH]c2ccccc12`?
aSyn 5UTR act: -146*

How did Cc1cc2nc(N)sc2cc1C do in these assays?
aSyn 5UTR act: -64*

What do the screens show for `CSCc1c(C(=O)NC2CCCc3ccccc32)oc2ccccc12` (stereo not given)?
aSyn 5UTR act: 51

What do the screens show for `CCOc1cccc2cc(C(=O)NCCC3=CCCCC3)c(=O)oc12`?
aSyn 5UTR act: -95*

How did O=c1c(O)c(-c2ccc3c(c2)OCO3)oc2ccccc12 do in these assays?
aSyn 5UTR act: -133*

How did Cc1cc(C)c(C#N)c(SCc2nnc(-c3ccccc3)o2)n1 do in these assays?
aSyn 5UTR act: 102

What do the screens show for `C=CCNc1oc(/C=C/c2ccccc2)nc1C#N`?
aSyn 5UTR act: -152*

How did CN(Cc1cccs1)C(=O)CCCc1c[nH]c2ccccc12 do in these assays?
aSyn 5UTR act: -133*

What do the screens show for `CNc1ccccc(-c2ccc3cc4c(cc3n2)OCO4)c1=O`?
aSyn 5UTR act: -215*

Results for COc1ccc(/C=N/NC(=O)c2cccc(NC(=O)c3ccccc3Cl)c2)cc1 ?
aSyn 5UTR act: -99*

What do the screens show for `COc1ccccc1N1C(=O)S/C(=C\c2cc(C)n(C)c2C)C1=O`?
aSyn 5UTR act: -128*

How did Nc1c(C(=O)Nc2ccc3c(c2)OCCO3)nnn1Cc1ccc(Cl)cc1 do in these assays?
aSyn 5UTR act: -212*

How did COc1ccc(CCn2c(=N)c(C(=O)NCC3CCCO3)cc3c(=O)n4cccc(C)c4nc32)cc1 (stereo not given) do in these assays?
aSyn 5UTR act: -116*

What do the screens show for `C/C(=N\NC(=O)c1cccs1)c1cccnc1`?
aSyn 5UTR act: -83*

What do the screens show for `CC(O)CNc1nc2sc3c(c2c(=O)n1CCc1ccccc1)CCCCC3` (stereo not given)?
aSyn 5UTR act: -72*

How did COC(=O)c1ccc(NS(=O)(=O)NC(=O)c2cn(C)c3ccccc23)cc1 do in these assays?
aSyn 5UTR act: -84*
